An excerpt weighted towards active compounds, which were near 12% of everything screened.
USP28 inh – inhibitors of human USP28 deubiquitinase. Q96RU2. purified USP28, Ub-rhodamine cleavage fluorescence, 30 min. inhibition, % at 25 µM. 47,000 compounds, 3% hits. AID 1645857
USP17 block – human USP17-like deubiquitinase inhibition; inhibition, % at 50 µM; 47,000 compounds, 6.5% hits; AID 1645855; A8MUK1; purified USP17, Ub-rhodamine cleavage fluorescence, 3 h
OTUD3 inh – blocks human OTUD3 ubiquitin-rhodamine cleavage; Q5T2D3; purified OTUD3, Ub-rhodamine fluorescence, 2 h; inhibition, % at 25 µM; 47,000 compounds, 0.7% hits; AID 1645858
USP30 block – human USP30 deubiquitinase inhibition; purified USP30, Ub-rhodamine cleavage fluorescence; inhibition, % at 25 µM; 47,000 compounds, 5.3% hits
Target sequence (Q70CQ3 whole entry, looked up): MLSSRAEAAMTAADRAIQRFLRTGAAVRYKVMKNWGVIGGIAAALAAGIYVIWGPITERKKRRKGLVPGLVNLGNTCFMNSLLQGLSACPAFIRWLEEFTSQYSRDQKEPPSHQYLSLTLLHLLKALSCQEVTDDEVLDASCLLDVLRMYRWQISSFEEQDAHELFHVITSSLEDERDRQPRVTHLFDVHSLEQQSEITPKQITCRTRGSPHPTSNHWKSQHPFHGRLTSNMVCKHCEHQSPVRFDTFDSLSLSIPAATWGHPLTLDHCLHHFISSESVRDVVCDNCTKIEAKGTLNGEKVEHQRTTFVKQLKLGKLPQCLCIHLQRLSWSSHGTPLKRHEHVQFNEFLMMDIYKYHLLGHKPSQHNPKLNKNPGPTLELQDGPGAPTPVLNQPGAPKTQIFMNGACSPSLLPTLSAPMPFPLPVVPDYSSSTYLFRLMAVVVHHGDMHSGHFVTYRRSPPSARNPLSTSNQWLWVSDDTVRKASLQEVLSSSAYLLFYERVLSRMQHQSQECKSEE
* marks the source's active call; other numbers are inactive results; . = no result shown. Rule as the data show it: active = inhibition above about 30%; inactive = the rest.

SMILES	USP28 inh	USP17 block	OTUD3 inh	USP30 block
CC(C)c1nc2sc3c(N(CCO)CCO)ncnc3c2c2c1COC(C)(C)C2	19.5	9.9	15.6	59.6*
Nc1ncncc1-c1noc([C@@H]2CCCN2Cc2cc3ccccc3o2)n1	-4.0	-2.7	-3.3	-37.5
CC1(C)Cc2c(sc3nc(SCC(=O)N4CCCCC4)nc(N)c23)CO1	9.3	0.4	2.6	7.8
COc1ccc(CCNC(=O)CCCCn2c(=O)c3ccccc3n(Cc3cccc(Cl)c3)c2=O)cc1OC	20.7	34.4*	18.4	52.5*
Clc1ccc(-c2cnc3sc(NCCc4ccccn4)nn23)cc1	1.5	8.0	7.6	21.8
Cc1ccc(-c2ncc(C(=O)NC(C)c3ccccn3)c(-c3ccncc3)n2)cc1 (stereo not drawn)	-36.9	-42.3	-32.3	-141.2
COc1ccc(CNC(=O)CCn2c(=O)c3sccc3n(Cc3cccc([N+](=O)[O-])c3)c2=O)cc1	10.7	11.4	13.8	12.6
Cn1nccc1-c1nccnc1CC1CCN(C(=O)C(C)(C)C)CC1	-0.1	0.0	1.1	-5.0
CC1CCCN(S(=O)(=O)c2ccc(-n3cnc(C(=O)N4CCCCC4)c3)nc2)C1 (stereo not drawn)	-3.5	-5.2	-2.8	13.2
COc1ccc2c(c1)CCc1c-2n[nH]c1C(=O)N1CCC(C(N)=O)CC1	8.5	24.4	7.4	30.3*
Cc1ccccc1CC(=O)N1CCC2(C1)C(=O)Nc1ccccc12 (stereo not drawn)	2.6	0.5	8.3	3.4
Nc1c(-c2nc(-c3ccc4c(c3)OCO4)cs2)nnn1-c1ccccc1	7.3	64.9*	-1.2	15.3
O=c1c2[nH]c3ccc(Br)cc3c2ncn1CCO	1.4	24.3	-3.6	2.7
O=C(CSc1nnc(-c2cnccn2)n1Cc1ccco1)Nc1cccc(F)c1	-1.8	-12.8	-7.8	-43.9
Cc1cnnn1-c1ccc(C(=O)Nc2cc(Cl)ccc2Cl)cc1	9.1	68.1*	5.3	23.7
O=C(NCc1ccccc1F)c1ccc(Cl)c(S(=O)(=O)N2CCCCC2)c1	38.4*	9.3	15.9	22.3
CC(C)Oc1ccc(C(=O)OCC(=O)Nc2ccc(Oc3ccccc3)cc2)cc1	9.4	4.6	0.1	3.8
CCn1c(=O)c2cc(C(=O)Nc3ccc(OC)c(OC)c3)nn2c2ccccc21	0.0	-11.0	-6.1	-5.7
Cc1nc2cc(N3CC(C(=O)Nc4ccc(F)cc4C)CC3=O)ccc2o1 (stereo not drawn)	16.2	62.8*	17.7	75.7*
Cc1cc(/C=C2\C(=N)N3N=C(COc4ccccc4)SC3=NC2=O)c(C)n1-c1ccc(Cl)cc1	-45.4	-26.5	-29.7	-128.8
CCCCNc1ncnc2c1sc1nc(CCC)c3c(c12)CCC3	.	53.6*	2.0	.
CC(Nc1ccccc1N1CCOCC1)C(=O)Nc1cc(C(F)(F)F)ccc1N1CCOCC1 (stereo not drawn)	2.6	8.7	5.1	8.4
Fc1cccc(Cn2cc(-c3noc(-c4ccncc4)n3)nn2)c1	12.3	66.5*	8.4	-7.3
CCc1ccc(NC(=O)Cc2nnc3cc(-c4nc(C)no4)ccn23)cc1	30.5*	54.7*	15.0	22.3
O=C(OCc1cnc(Cl)s1)c1ccc([N+](=O)[O-])cc1	40.5*	-3.3	3.4	3.3
SMILES	USP28 inh	USP17 block	OTUD3 inh	USP30 block
COc1ccc(C2C3=C(CC(C)(C)CC3=O)Nc3ccccc3N2C(=O)c2ccccc2)cc1 (stereo not drawn)	-6.9	35.3*	0.0	-5.1
Cc1ccc(-c2cn(CC(=O)N3CCN(c4ccccn4)CC3)c(=O)o2)cc1	20.0	77.0*	10.7	35.5*
C=CCNc1ncnc2c1sc1nc(C(C)C)c3c(c12)CC(C)(C)OC3	.	8.6	-1.6	.
O=C(Cc1ccccc1)Nc1nc(-c2ccccc2)ns1	20.6	2.8	13.1	36.9*
COc1ccccc1CNC(=O)C1c2ccccc2CC(=O)N1C(C)C (stereo not drawn)	-6.2	3.2	-1.8	-2.8
Cc1cc(C)cc(C(=O)OCC(=O)Nc2ccc3c(c2)OCCO3)c1	2.0	5.2	-1.2	13.9
O=C(NCc1ccc(-c2nc3cnccc3o2)cc1)c1ccccc1F	19.5	67.7*	8.2	13.1
Cc1cccc(NC(=O)Cn2c(=O)n(Cc3ccc(F)cc3)c(=O)c3sccc32)c1	14.5	68.6*	17.3	35.3*
O=C(Nc1nc(C(=O)NCc2cccnc2)co1)c1ccccc1	-8.8	-15.5	-7.3	-34.8
